PubChem BioAssay (NCATS)
Results filed as inconclusive are left out. The source made the active and inactive calls. Calls come from the whole dose curve; as a rule, active = well fitted curve in the direction sought with a large enough effect; inconclusive = small, poorly fitted or top-dose-only effect, or another doubt; inactive = no such curve, though single readings can be large; an effect the other way counts as inactive or inconclusive.

Experiment: P-glycoprotein substrates identified in KB-3-1 adenocarcinoma cell line, qHTS therapeutic library screen (AID 1346986); note: nearly all actives have a fitted effect of over 60% in size
Details: KB-3-1 parental cells viability, CellTiter-Glo, 72 h; series mostly up to 44.5 µM; activity change, negative = cytotoxicity: at the top concentration
How it was run: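 Compounds were tested in dose-response against KB-3-1 and KB-8-5-11 cells at 37 degree C for 72 h, and viability was measured by luminescence. AC50 values came from curve fitting with class-based activity calls.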
% is set by controls: 0 for no effect and ±100 for the full control effect.

Q: For `COC1CC(O[C@H]2CC[C@@]3(C)C(=CCC4C3C(O)[C@@H](O)[C@]3(C)[C@@H](C(C)=O)CC[C@]43O)C2)OC(C)C1OC1CC(OC)C(OC2OC(C)C(O)C(O)C2O)C(C)O1` (some centres not stated), which outcome is on record?
A: The outcome was “inactive [at 9.29 µM]”.

Q: With `CCC(C)(C#N)O[C@@H]1O[C@H](CO)[C@@H](O)[C@H](O)[C@H]1O` (some centres not stated) as the compound, how does the “outcome” value read?
A: Its value is “inactive”.

Q: With `COC1=CC(=O)O[C@@H](/C=C/c2ccccc2)C1` as the compound, how does the “outcome” value read?
A: The value was “inactive”.

Q: With `C/C(O)=C(\C#N)C(=O)Nc1cc(Br)ccc1Br` as the compound, how does the “activity change, negative = cytotoxicity” value read?
A: The value was -8.13% (inactive).

Q: Which “outcome” value does the source give for `COc1cc(C)[nH]c(=O)c1CNC(=O)c1c(C)n([C@H](C)C2CCOCC2)c2ccccc12` here?
A: The value was “inactive”.

Q: For `CCN1CC2(COC)C3[C@@H](OC)C4C1C3(C1C[C@]3(O)[C@H](OC(=O)c5ccccc5)C1[C@]4(OC(C)=O)[C@@H](O)[C@@H]3OC)[C@H](OC)C[C@H]2O` (some centres not stated), which “outcome” value is on record?
A: Its value is “inactive”.

Q: Which “outcome” value does the source give for `COc1c(C(C)C)cc2c(c1O)[C@@]1(C(=O)O)CCCC(C)(C)C1CC2` (some centres not stated) here?
A: Its value is “inactive”.

Q: With `CC(=O)OC12C(O)C(C)C3(O)C4C=C(C)C(=O)C4CC(CO)=CC3C1C2(C)C` (configuration not stated) as the compound, how does the “outcome” value read?
A: Its value is “inactive [at 17.4 µM]”.

Experiment: P-glycoprotein substrates identified in KB-8-5-11 adenocarcinoma cell line, qHTS therapeutic library screen (AID 1346987); note: nearly all actives have a fitted effect of over 65% in size; note: potency is the fitted concentration of half-maximal effect
Details: KB-8-5-11 (P-gp overexpressing) viability, CellTiter-Glo, 72 h; series mostly up to 44.5 µM; activity change, negative = cytotoxicity: at the top concentration
How it was run: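 KB-8-5-11: colchicine-selected sub-line of KB-3-1 over-expressing P-gp; assay medium lacked colchicine. 72 h drug exposure at 37 degree C, CellTiter-Glo.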

Q: With `C[C@@]12C[C@@H](c3ccoc3)OC(=O)C1CC[C@]1(C)[C@H]2[C@H]2C=C[C@]1(O)C(=O)O2` (some centres not stated) as the compound, how does the “activity change, negative = cytotoxicity” value read?
A: The value was 8.91% (inactive).

Q: For `C/C=C(\C)C(=O)OC1CC2C(C)(C)OC(=O)CC(OC(C)=O)C2(C)C2CC(OC(=O)C(C)C)C3(C)C(c4ccoc4)CC4OC43C12C` (configuration not stated), which “activity change, negative = cytotoxicity” value is on record?
A: Its value is -2.47% [at 17.3 µM] (inactive).

Q: For `CC(=O)O[C@H]1CC[C@@]2(C)C(=CC[C@@H]3[C@@H]2CC[C@]2(C)C(=O)CC[C@@H]32)C1`, which “activity change, negative = cytotoxicity” value is on record?
A: The value was -6.94% [at 17.3 µM] (inactive).

Q: With `CC[C@H]1CN2CC[C@H]1C[C@H]2[C@H](O)c1ccnc2ccc(OC)cc12` as the compound, how does the “activity change, negative = cytotoxicity” value read?
A: The value was -7.42% (inactive).

Q: With `COC1CC(O[C@H]2CC[C@@]3(C)C(=CCC4C3C(O)[C@@H](O)[C@]3(C)[C@@H](C(C)=O)CC[C@]43O)C2)OC(C)C1OC1CC(OC)C(OC2OC(C)C(O)C(O)C2O)C(C)O1` (some centres not stated) as the compound, how does the outcome read?
A: Its outcome is “inactive [at 9.29 µM]”.

Q: With `Cc1cc(C(=O)CN2CCCC2)c(C)n1-c1ccc(F)cc1` as the compound, how does the Potency read?
A: Its Potency is “inactive”.

Q: With `CN1C(=O)c2ccccc2NC(=O)C1Cc1ccccc1` (configuration not stated) as the compound, how does the “activity change, negative = cytotoxicity” value read?
A: Its value is 2.5% (inactive).

Q: With `COC1C(O)C(C)OC(OC2C(CO)O[C@@H](O[C@@H]3CC4CCC5C(CC[C@]6(C)[C@@H](C7=CC(=O)OC7)CC[C@]56O)[C@@]4(C)[C@H](O)C3)C(O)C2O)C1O` (some centres not stated) as the compound, how does the Potency read?
A: Its Potency is 0.544 µM (active).

Q: For `OC1(c2ccc(Cl)cc2)c2ccccc2C2=NCCN21` (configuration not stated), which “activity change, negative = cytotoxicity” value is on record?
A: Its value is -4.41% (inactive).

Q: With `CCC(C)(C#N)O[C@@H]1O[C@H](CO)[C@@H](O)[C@H](O)[C@H]1O` (some centres not stated) as the compound, how does the “activity change, negative = cytotoxicity” value read?
A: Its value is 0.226% (inactive).

Q: With `CC[C@H]1CN2CC[C@H]1C[C@@H]2[C@@H](O)c1ccnc2ccc(OC)cc12` as the compound, how does the “activity change, negative = cytotoxicity” value read?
A: The value was -6.53% (inactive).

Q: Which Potency does the source give for `CO[C@@H]1[C@H](O)[C@@H](O[C@@H]2C[C@H]3CC[C@@H]4C(CC[C@]5(C)[C@@H](C6=CC(=O)OC6)CC[C@]45O)[C@@]3(C)[C@H](O)C2)O[C@H](C)[C@@H]1O[C@@H]1O[C@H](CO)[C@@H](O)[C@H](O)[C@H]1O` (some centres not stated) here?
A: The Potency was 0.385 µM (active).

Q: For `CC1C/C=C/C(O)C(O)CC/C=C/c2cc(O)cc(O)c2C(=O)O1` (configuration not stated), which “activity change, negative = cytotoxicity” value is on record?
A: The value was -10.9% (inactive).

Q: With `CN1C(=O)c2ccccc2NC(=O)[C@]12O[C@@H]2c1ccccc1` as the compound, how does the “activity change, negative = cytotoxicity” value read?
A: The value was -7.58% (inactive).

Q: For `Clc1ccc(N2C[C@H]3CC[C@@H](C2)N3)nn1`, which “activity change, negative = cytotoxicity” value is on record?
A: Its value is 9.18% (inactive).

Q: For `COC([CH2][Hg])CNC(=O)c1ccccc1OCC(=O)O` (configuration not stated), which “activity change, negative = cytotoxicity” value is on record?
A: The value was 11.7% (inactive).

Q: With `CC(CCc1ccc(O)cc1)O[C@@H]1O[C@H](CO[C@H]2OC[C@](O)(CO)[C@H]2O)[C@@H](O)[C@H](O)[C@H]1O` (some centres not stated) as the compound, how does the “activity change, negative = cytotoxicity” value read?
A: Its value is 0.451% [at 17.3 µM] (inactive).

Q: Which “outcome” value does the source give for `CN[C@H]1[C@H](O)[C@H](O[C@@H]2[C@@H](O)[C@H](O[C@H]3O[C@H]([C@H](C)O)[C@@H](O)[C@H](O)[C@H]3N)[C@@H](N)C[C@H]2N)OC[C@@]1(C)O` here?
A: The value was “inactive”.

Q: With `N#C[C@@H](O[C@@H]1O[C@H](CO[C@@H]2O[C@H](CO)[C@@H](O)[C@H](O)[C@H]2O)[C@@H](O)[C@H](O)[C@H]1O)c1ccccc1` as the compound, how does the “activity change, negative = cytotoxicity” value read?
A: The value was -0.964% [at 17.3 µM] (inactive).

Q: With `COC1=CC(=O)O[C@@H](/C=C/c2ccccc2)C1` as the compound, how does the “outcome” value read?
A: The value was “inactive”.

Q: With `C/C(O)=C(\C#N)C(=O)Nc1cc(Br)ccc1Br` as the compound, how does the “outcome” value read?
A: Its value is “inactive”.

Q: For `CN(C)CCc1c[nH]c2ccc(CN3CCN(C)S3(=O)=O)cc12`, which “outcome” value is on record?
A: The value was “inactive”.

Q: For `CO[C@H]1[C@H](O)[C@H](O[C@H]2CC[C@]3(C)C4CC[C@]5(C)[C@H](C6=CC(=O)OC6)CC[C@]5(O)C4CC[C@@H]3C2)O[C@@H](C)[C@@H]1O` (some centres not stated), which Potency is on record?
A: The Potency was 0.0563 µM (active).

Q: For `CC(=O)OC1CC(O)C2(C)C(CC(OC(C)=O)C3(C)C2CCC2(C)C(c4ccoc4)C(=O)C4OC423)C1(C)C` (configuration not stated), which “activity change, negative = cytotoxicity” value is on record?
A: Its value is -2.4% [at 17.3 µM] (inactive).
